# In ChEMBL document CHEMBL3988442, “University of Dundee, Small-Polar-MMV Screening Library” (2021):
# For part of these data: Results with a measured potency or affinity are listed apart.
# What was measured:
# Set-up in all cases: scale not given: direction of the effect not stated beside the values
# [1] = molecular target: Protein translocase subunit SecA (Escherichia coli (strain K12)) (UniProt P10408); assay: Assay to Identify E. coli SecA ATPase Inhibitors; assay type: functional; conditions: 30 µM
# [2] = molecular target: T1, Ubiquitin-activating enzyme e1, putative (Leishmania donovani (strain BPK282A1)) (UniProt E9BSI1); assay: Leishmania donovani Ubiquitin Activating Enzyme (LdE1); assay type: functional; conditions: 30 µM
# T1 sequence (whole entry): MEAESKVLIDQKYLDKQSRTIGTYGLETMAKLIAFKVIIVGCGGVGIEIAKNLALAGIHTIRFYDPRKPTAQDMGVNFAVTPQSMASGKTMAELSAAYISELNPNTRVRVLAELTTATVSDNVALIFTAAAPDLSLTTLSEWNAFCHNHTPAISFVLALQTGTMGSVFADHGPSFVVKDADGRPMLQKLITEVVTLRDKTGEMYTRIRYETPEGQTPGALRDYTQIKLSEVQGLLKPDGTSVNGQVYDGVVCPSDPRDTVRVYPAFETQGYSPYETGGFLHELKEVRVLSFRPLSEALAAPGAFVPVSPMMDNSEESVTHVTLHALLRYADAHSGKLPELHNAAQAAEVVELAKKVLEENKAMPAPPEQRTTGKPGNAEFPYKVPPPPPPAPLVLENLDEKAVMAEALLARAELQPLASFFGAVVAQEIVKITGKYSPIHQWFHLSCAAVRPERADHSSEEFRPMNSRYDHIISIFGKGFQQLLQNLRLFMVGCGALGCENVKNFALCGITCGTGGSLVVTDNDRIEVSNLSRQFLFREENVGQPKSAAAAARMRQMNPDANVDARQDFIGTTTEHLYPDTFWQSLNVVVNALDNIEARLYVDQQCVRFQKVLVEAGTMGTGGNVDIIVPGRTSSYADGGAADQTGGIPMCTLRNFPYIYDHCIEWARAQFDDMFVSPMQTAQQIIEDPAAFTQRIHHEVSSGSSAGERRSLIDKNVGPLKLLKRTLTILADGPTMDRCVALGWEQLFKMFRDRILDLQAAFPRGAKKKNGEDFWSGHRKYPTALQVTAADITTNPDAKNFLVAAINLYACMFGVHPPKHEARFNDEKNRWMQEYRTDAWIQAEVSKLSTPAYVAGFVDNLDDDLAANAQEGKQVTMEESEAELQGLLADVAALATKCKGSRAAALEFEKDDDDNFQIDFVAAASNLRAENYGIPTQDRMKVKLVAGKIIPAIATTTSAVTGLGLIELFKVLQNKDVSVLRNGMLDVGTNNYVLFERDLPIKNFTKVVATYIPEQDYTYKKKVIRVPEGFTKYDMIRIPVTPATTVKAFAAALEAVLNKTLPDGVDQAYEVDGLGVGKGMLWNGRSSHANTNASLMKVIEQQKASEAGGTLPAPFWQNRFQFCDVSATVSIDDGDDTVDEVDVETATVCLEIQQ
# [3] = molecular target: T2, Aspartate--tRNA(Asp/Asn) ligase (Mycobacterium tuberculosis (strain ATCC 25618 / H37Rv)) (UniProt P9WFW3); assay: Assay for Asp RNA synthetase-1 from Mycobacterium tuberculosis; assay type: functional; conditions: 30 µM; note: in the data most compounds retested in dose-response had high values
# T2 sequence (whole entry): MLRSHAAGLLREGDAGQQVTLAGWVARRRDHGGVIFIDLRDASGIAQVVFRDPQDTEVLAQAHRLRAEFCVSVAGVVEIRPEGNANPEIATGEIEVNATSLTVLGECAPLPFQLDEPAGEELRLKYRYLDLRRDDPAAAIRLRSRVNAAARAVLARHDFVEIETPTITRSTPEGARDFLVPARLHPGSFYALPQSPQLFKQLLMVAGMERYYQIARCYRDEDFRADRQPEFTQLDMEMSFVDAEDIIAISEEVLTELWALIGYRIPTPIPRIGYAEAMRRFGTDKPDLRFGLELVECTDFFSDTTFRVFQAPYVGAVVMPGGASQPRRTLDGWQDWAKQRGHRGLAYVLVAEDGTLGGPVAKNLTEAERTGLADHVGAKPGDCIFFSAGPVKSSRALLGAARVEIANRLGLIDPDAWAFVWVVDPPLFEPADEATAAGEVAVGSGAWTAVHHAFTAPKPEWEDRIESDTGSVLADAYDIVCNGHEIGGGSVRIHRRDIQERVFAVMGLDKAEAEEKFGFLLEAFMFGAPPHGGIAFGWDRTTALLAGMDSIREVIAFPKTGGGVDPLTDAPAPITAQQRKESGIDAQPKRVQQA
# [4] = molecular target: Sialic acid-binding Ig-like lectin 9 (Homo sapiens) (UniProt Q9Y336); assay: Hs-Siglec9 ALPHAscreen SOP 20170721; conditions: 10 µM
# [5] = system: Trypanosoma cruzi; assay: Trypanosoma cruzi phosphomannomutase and mannose-1-phosphate guanylyltransferase assay; assay type: functional; conditions: 10 µM
# [6] = molecular target: T3, Arginase-2, mitochondrial (Homo sapiens) (UniProt P78540); assay: in vitro enzyme assay to detect the production of urea directly proportional to the activity of Arginase II; assay type: functional; conditions: 33.3 µM; note: in the data most compounds retested in dose-response had high values
# T3 sequence (whole entry): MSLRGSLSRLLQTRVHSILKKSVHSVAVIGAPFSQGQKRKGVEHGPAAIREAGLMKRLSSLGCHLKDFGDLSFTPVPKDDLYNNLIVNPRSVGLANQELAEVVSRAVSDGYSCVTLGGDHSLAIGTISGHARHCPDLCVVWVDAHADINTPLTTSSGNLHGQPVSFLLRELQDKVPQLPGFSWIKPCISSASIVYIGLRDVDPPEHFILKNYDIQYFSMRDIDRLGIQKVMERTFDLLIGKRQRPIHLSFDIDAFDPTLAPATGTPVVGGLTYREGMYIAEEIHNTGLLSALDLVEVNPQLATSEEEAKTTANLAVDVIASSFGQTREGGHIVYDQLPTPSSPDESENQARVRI
# [7] = molecular target: T4, Proteasome subunit beta (Trypanosoma cruzi) (UniProt O96673); assay: Trypanosoma cruzi proteasome chymotrypsin-like activity (TcProtChymo) assay.; note: in the data most compounds retested in dose-response had high values; assay type: functional; conditions: 9.37 µM
# T4 sequence (whole entry): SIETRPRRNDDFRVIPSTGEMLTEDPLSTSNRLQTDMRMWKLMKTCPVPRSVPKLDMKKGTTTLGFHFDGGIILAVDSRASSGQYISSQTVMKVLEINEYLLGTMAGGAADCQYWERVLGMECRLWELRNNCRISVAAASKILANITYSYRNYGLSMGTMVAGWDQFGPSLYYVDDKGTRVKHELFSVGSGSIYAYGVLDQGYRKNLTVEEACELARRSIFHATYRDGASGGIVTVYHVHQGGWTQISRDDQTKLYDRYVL
# [8] = organism: Homo sapiens; assay: To identify inhibition of the IFN signalling (Jak-Stat) pathway via expression of an eGFP reporter gene under the control of an IFN-stimulated response element (ISRE) containing MxA promoter.; assay type: functional; conditions: 30 µM
# [9] = molecular target: Shiga toxin 2 (Escherichia coli O157:H7) (UniProt P09385+P09386); assay: E. coli 0.157:H7 Shiga Toxin SOP - stx2 screening assay; assay type: functional; conditions: 30 µM
# [10] = molecular target: T5, Tyrosyl-tRNA synthetase, putative (Trypanosoma cruzi (strain CL Brener)) (UniProt Q4DSP6); assay: Trypanosoma cruzi tyrosyl tRNA synthetase (TcYRS) _High Tyrosine SOP; assay type: functional; conditions: 30 µM; note: in the data most compounds retested in dose-response had high values
# T5 sequence (whole entry): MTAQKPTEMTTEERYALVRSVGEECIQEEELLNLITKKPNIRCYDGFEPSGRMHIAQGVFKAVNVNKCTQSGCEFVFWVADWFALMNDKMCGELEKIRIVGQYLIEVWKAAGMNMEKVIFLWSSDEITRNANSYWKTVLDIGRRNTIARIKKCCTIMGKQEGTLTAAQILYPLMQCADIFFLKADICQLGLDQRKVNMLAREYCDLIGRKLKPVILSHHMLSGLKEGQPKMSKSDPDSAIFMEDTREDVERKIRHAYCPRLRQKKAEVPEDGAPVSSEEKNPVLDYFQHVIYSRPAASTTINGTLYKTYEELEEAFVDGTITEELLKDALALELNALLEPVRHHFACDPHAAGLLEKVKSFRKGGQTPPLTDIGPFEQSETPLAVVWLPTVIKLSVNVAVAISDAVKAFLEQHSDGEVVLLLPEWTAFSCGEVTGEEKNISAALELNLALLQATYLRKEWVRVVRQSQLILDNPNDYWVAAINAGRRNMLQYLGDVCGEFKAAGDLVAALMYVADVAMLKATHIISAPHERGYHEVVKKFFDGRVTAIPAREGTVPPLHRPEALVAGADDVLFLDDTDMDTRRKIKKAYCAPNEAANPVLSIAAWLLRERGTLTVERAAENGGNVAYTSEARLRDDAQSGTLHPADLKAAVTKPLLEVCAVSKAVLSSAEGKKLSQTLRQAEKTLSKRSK
# [11] = molecular target: T5, Tyrosyl-tRNA synthetase, putative (Trypanosoma cruzi (strain CL Brener)); assay: Trypanosoma cruzi tyrosyl tRNA synthetase (TcYRS) SOP; assay type: functional; conditions: 30 µM
# [12] = molecular target: Chromo domain-containing protein 1 (Saccharomyces cerevisiae (strain ATCC 204508 / S288c) (Baker's yeast)) (UniProt P32657); assay: ScCHD-1 Enzyme Inhibition Assay; assay type: functional; conditions: 30 µM; note: in the data most compounds retested in dose-response had high values
# Chain of Chromo domain-containing protein 1 (Saccharomyces cerevisiae (strain ATCC 204508 / S288c) (Baker's yeast)) (P32657 whole entry, the tested form may be a part): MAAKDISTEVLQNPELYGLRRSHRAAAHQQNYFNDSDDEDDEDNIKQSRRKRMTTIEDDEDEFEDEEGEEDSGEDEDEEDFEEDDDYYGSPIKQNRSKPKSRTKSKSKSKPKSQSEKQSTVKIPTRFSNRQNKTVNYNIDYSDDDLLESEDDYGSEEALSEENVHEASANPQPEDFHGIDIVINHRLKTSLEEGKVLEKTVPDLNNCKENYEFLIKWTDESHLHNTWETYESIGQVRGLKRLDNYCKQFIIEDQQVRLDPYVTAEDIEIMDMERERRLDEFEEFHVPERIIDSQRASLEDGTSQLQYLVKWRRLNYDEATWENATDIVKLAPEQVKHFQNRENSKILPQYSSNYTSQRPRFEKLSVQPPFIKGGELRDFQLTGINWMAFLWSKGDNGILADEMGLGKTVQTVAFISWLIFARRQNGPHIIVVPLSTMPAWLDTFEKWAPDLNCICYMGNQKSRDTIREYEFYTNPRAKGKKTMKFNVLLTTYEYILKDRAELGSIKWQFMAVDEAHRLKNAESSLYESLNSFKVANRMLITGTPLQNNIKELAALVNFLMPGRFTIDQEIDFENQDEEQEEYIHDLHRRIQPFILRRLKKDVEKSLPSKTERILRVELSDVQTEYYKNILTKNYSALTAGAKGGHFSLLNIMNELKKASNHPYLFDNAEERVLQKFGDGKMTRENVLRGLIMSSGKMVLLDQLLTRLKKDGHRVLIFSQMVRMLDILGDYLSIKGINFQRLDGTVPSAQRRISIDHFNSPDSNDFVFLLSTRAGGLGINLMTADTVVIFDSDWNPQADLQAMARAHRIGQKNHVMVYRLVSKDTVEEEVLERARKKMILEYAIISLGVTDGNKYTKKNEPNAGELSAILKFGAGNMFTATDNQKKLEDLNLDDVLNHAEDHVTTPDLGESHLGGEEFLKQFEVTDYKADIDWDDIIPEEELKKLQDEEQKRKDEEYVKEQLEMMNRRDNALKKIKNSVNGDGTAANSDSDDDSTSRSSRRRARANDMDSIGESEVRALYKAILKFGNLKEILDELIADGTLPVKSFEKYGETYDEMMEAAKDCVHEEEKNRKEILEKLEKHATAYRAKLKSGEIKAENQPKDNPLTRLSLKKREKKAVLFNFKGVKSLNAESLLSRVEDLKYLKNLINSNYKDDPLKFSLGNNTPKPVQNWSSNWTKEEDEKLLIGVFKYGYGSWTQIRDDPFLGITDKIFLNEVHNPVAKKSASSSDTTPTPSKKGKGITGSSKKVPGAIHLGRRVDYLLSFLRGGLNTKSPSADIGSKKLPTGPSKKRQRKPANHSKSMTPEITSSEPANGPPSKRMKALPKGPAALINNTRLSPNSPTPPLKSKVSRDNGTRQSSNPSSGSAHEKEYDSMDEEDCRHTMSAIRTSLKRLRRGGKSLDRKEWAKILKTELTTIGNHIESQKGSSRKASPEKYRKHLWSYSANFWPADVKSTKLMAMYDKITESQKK
# Chain of Protein translocase subunit SecA (Escherichia coli (strain K12)) (P10408 whole entry): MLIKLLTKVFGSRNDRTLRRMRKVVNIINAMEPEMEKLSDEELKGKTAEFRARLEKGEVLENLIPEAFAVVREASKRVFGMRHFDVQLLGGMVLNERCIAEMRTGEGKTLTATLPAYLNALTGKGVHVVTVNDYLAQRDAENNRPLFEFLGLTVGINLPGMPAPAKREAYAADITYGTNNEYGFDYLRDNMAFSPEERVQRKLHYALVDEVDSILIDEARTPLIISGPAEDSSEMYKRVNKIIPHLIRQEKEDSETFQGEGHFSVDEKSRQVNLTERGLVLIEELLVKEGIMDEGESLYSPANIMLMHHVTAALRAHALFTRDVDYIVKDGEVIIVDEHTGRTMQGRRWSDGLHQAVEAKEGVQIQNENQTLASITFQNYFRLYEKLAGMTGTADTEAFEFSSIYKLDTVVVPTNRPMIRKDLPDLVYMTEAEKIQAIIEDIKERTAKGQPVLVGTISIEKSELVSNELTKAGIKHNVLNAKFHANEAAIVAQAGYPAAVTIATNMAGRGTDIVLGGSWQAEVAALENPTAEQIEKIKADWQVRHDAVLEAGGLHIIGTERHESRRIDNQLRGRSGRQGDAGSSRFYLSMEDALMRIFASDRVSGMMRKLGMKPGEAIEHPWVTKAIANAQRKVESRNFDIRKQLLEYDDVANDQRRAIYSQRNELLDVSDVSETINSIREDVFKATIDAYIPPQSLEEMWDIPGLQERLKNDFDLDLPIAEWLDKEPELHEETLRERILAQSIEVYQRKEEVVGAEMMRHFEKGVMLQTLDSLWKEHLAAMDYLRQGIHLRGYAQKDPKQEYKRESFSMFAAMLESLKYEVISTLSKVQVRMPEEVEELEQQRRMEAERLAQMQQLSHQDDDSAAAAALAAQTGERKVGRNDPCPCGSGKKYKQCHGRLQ
# Chain of Sialic acid-binding Ig-like lectin 9 (Homo sapiens) (Q9Y336 whole entry): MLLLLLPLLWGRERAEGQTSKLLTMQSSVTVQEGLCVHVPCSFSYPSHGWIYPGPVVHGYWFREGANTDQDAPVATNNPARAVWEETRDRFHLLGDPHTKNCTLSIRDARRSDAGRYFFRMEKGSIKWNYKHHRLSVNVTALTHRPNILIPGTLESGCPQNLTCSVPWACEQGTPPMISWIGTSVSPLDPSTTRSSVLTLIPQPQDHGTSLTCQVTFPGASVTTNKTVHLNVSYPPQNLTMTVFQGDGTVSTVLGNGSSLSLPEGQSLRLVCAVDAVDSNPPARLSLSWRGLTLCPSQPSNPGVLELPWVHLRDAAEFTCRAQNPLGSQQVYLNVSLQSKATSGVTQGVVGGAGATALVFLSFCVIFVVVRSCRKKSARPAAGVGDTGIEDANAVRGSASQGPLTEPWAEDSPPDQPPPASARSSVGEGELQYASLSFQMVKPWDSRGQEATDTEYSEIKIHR
smiles,measurement,setting,value
CCCN1C(=O)CC2(CCCNC2)C1=O (stereo not drawn),Percent Effect,[1],-4.19%
same,Percent Effect,[2],11.7%
same,Percent Effect,[3],3.28%
same,Percent Effect,[4],-2.44%
same,Percent Effect,[5],-1.13%
same,Percent Effect,[6],-0.913%
same,Percent Effect,[7],3.86%
same,Percent Effect,[8],-15.1%
same,Percent Effect,[9],2.28%
same,Percent Effect,[10],1.93%
same,Percent Effect,[11],7.5%
same,Percent Effect,[12],-2.73%
NC(=O)N1CC2(CCNCC2)c2cc(Cl)ccc21,Percent Effect,[1],0.158%
same,Percent Effect,[2],1.3%
same,Percent Effect,[3],0.933%
same,Percent Effect,[4],-0.465%
same,Percent Effect,[5],-3.38%
same,Percent Effect,[6],4.11%
same,Percent Effect,[7],8.84%
same,Percent Effect,[8],10.9%
same,Percent Effect,[9],4.45%
same,Percent Effect,[10],0%
same,Percent Effect,[11],-2.5%
same,Percent Effect,[12],2.33%
Cc1noc(C)c1CN1CCCC2(CCN(C(=O)NC3CC3)C2)C1 (stereo not drawn),Percent Effect,[1],-2.63%
same,Percent Effect,[2],22.1%
same,Percent Effect,[3],0.865%
same,Percent Effect,[4],-1.1%
same,Percent Effect,[5],-3.94%
same,Percent Effect,[6],5.94%
same,Percent Effect,[7],17.2%
same,Percent Effect,[8],16.8%
same,Percent Effect,[9],-1.92%
same,Percent Effect,[10],13.5%
same,Percent Effect,[11],15%
same,Percent Effect,[12],-10.3%
C[C@H]1C(=O)NC[C@H]2CN(Cc3ccccc3)C[C@H]21,Percent Effect,[1],-1.35%
same,Percent Effect,[2],-1.3%
same,Percent Effect,[3],0.819%
same,Percent Effect,[4],-0.437%
same,Percent Effect,[5],1.5%
same,Percent Effect,[6],-0.457%
same,Percent Effect,[7],-1.12%
same,Percent Effect,[8],13.9%
same,Percent Effect,[9],5.59%
same,Percent Effect,[10],4.83%
same,Percent Effect,[11],0%
same,Percent Effect,[12],0.883%
CCc1cnc(N2CC3(CCN(Cc4ccsc4)C3)C2)nc1,Percent Effect,[1],-5.86%
same,Percent Effect,[2],3.9%
same,Percent Effect,[3],14.2%
same,Percent Effect,[4],-1.39%
same,Percent Effect,[5],-7.3%
same,Percent Effect,[6],0%
same,Percent Effect,[7],9.27%
same,Percent Effect,[8],12.9%
same,Percent Effect,[9],-11%
same,Percent Effect,[10],8.95%
same,Percent Effect,[11],2.56%
same,Percent Effect,[12],-4.35%
Cc1cccc(CN2C(=O)C[C@H]3[C@@H]2CCN3Cc2ccccn2)n1,Percent Effect,[1],0.959%
same,Percent Effect,[2],22.1%
same,Percent Effect,[3],3.98%
same,Percent Effect,[4],-1.08%
same,Percent Effect,[5],-1.13%
same,Percent Effect,[6],-1.83%
same,Percent Effect,[7],12.8%
same,Percent Effect,[8],-7.67%
same,Percent Effect,[9],-19.3%
same,Percent Effect,[10],-0.966%
same,Percent Effect,[11],20%
same,Percent Effect,[12],-6.04%
COCC(=O)N1C[C@@H]2OCCN(Cc3c(C)noc3C)[C@@H]2C1,Percent Effect,[1],-1.15%
same,Percent Effect,[2],1.3%
same,Percent Effect,[3],-3.8%
same,Percent Effect,[4],-1.81%
same,Percent Effect,[5],3.02%
same,Percent Effect,[6],17%
same,Percent Effect,[7],27.1%
same,Percent Effect,[8],5.87%
same,Percent Effect,[9],-14.3%
same,Percent Effect,[10],5.79%
same,Percent Effect,[11],10.3%
same,Percent Effect,[12],24%
NC(=O)CN1CCCN(C(=O)Cc2ccc(F)c(Br)c2)CC1,Percent Effect,[1],-6.33%
same,Percent Effect,[2],10.7%
same,Percent Effect,[3],-0.338%
same,Percent Effect,[4],-0.341%
same,Percent Effect,[5],-3.61%
same,Percent Effect,[6],-0.444%
same,Percent Effect,[7],12.6%
same,Percent Effect,[8],-6.89%
same,Percent Effect,[9],-17.2%
same,Percent Effect,[10],4.74%
same,Percent Effect,[11],7.69%
same,Percent Effect,[12],-9.76%
O=C(NCC(F)(F)F)C1=NOC2(CCCNC2)C1 (stereo not drawn),Percent Effect,[1],-8.38%
same,Percent Effect,[2],3.9%
same,Percent Effect,[3],1.78%
same,Percent Effect,[4],4%
same,Percent Effect,[5],-3.21%
same,Percent Effect,[6],-4.86%
same,Percent Effect,[7],4.15%
same,Percent Effect,[8],-6.57%
same,Percent Effect,[9],13.8%
same,Percent Effect,[10],4.74%
same,Percent Effect,[11],2.56%
same,Percent Effect,[12],-0.335%
